Assay outcomes deposited in PubChem by National Center for Advancing Translational Sciences (NCATS).
HT1080-NT tox: kills 2HG-producing HT-1080-NT fibrosarcoma cells. HT-1080-NT fibrosarcoma viability, CellTiter-Glo ATP luminescence, 48 h. Potency, µM (highest dose often 46.1 µM), for inactives: top-dose activity, negative = less viability, actives largely listed as cytotoxic. 1.6% of 360,000 active. AID 686970;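 further: NT is the 2HG producing partner of a matched IDH1 knockdown line; potency means the concentration at half of the fitted maximal effect; 0% = DMSO-treated cells and -100% = media-only wells without cells; nearly all actives have a fitted effect of over 55% in size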
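750 cells/well, RPMI + 5% FBS; 2 h settle, compound pin-transfer, 48 h at 37 degrees C. CellTiter-Glo 10 min RT, luminescence. Normalized to DMSO and media-only wells.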
TDP1 cell CPT: DT40-hTDP1 cell growth loss with CPT; 12% of 420,000 active; AID 686979; Potency, µM (highest dose often 46.2 µM), for inactives: at the highest dose activity change, negative = growth inhibition, usual class: inhibitors; chicken DT40 Tdp1-/-;hTDP1 cells + 20 nM CPT, ATP luminescence, 48 h; further: potency means the concentration at half of the fitted maximal effect; nearly all actives have a fitted effect of over 55% in size
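Chicken DT40 Tdp1-/- cells complemented with human TDP1, 400 cells/well, exposed to compounds plus 20 nM camptothecin for at least 48 h at 37 C; viability read as ATP content by CellTiter-Glo luminescence.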
IL1B secr inh: inhibitors of inflammasome signaling (IL-1 beta secretion); THP-1 LPS/ATP IL-1B secretion, AlphaLISA, 16 h; stronger effect = lower value; activity change, % at 57.5 µM; 4.7% of 360,000 active; in the data active means activity change below about -50%; inconclusive means mostly about -30% to -49%
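THP-1 cells pretreated 1 hr with compounds (up to 57.5 uM final), then stimulated with LPS (250 ng/mL final) plus ATP (1.25 mM final); secreted IL-1B measured by AlphaLISA after 16 hr, decreased signal indicating inhibition.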
DT40 TDP1 no CPT: qHTS for Inhibitors of human tyrosyl-DNA phosphodiesterase 1 (TDP1): qHTS in cells in absence of CPT. DT40 Tdp1-/- hTDP1 cells, no CPT, ATP luminescence, 48 h. Potency, µM (highest dose often 46.2 µM), for the others: at the top dose activity change, negative = growth inhibition, most hits filed as inhibitors. 15% of 420,000 active. AID 686978, 2013; further: potency means the concentration at half of the fitted maximal effect; nearly all actives have a fitted effect of over 55% in size
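Luminescent ATP content (CellTiter-Glo) served as the growth readout. Knockout chicken DT40 cells expressing human TDP1 were exposed to compounds without camptothecin for a minimum 48 hr at 37 °C.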
HT1080 IDH1KD tx: HT-1080 IDH1 knockdown cell toxicity (counter line); HT-1080 IDH1 knockdown viability, ATP luminescence, 48 h; Potency, µM (doses to about 46.1 µM), without a hit: at the highest dose activity, negative = toxicity, usual class: cytotoxic; 2% of 360,000 active; AID 686971;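 further: potency means the concentration at half of the fitted maximal effect; 0% = DMSO wells and -100% = cell-free medium wells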
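Knockdown cells (IDH1KD HT-1080) received compounds 2 h after plating at 750 cells/well and were kept 48 h at 37 °C in 5% FBS RPMI. A CellTiter-Glo luminescence read gave % activity for curve fitting.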
An asterisk follows results filed as active; ! = a repeat was not active; [ ] = another dose, or the depositor's remark. Most compounds without a hit are left out; they make up all but 19% or so of the library. Unless noted, the call rests on the fitted dose curve; in most records, active means well fitted curve in the direction sought with a large enough effect; inconclusive means small, poorly fitted or top-dose-only effect, or another doubt; inactive means no such curve, though single readings can be large; an effect the other way counts as inactive or inconclusive. Unless noted, on the % scale 0 is the no-effect control and ±100 the full control effect.

What do the screens show for `Cc1csc2c(N3CCN(C(=O)Nc4ccc(OC(F)(F)F)cc4)CC3)ncnc12`?
HT1080-NT tox: inconclusive; TDP1 cell CPT: 10µM*; IL1B secr inh: -70*; DT40 TDP1 no CPT: 18µM*; HT1080 IDH1KD tx: inconclusive

How did CCCCCCCCN1C(=O)[C@H](CC(=O)NCCCCc2ccccc2)C[C@@]2(C(=O)OCC)CCCC=C12 do in these assays?
HT1080-NT tox: inconclusive; TDP1 cell CPT: inconclusive; IL1B secr inh: -25; DT40 TDP1 no CPT: inconclusive; HT1080 IDH1KD tx: inconclusive

How did Cc1ccc(C2CC(=O)c3cnc(N4CCc5ccccc5C4)nc3C2)cc1 (configuration not stated) do in these assays?
HT1080-NT tox: -3%; TDP1 cell CPT: inconclusive; IL1B secr inh: 15; DT40 TDP1 no CPT: 18µM*; HT1080 IDH1KD tx: -3%

How did O=C(CN1C(=O)C(c2ccc(F)cc2)=NC12CCCCCC2)Nc1ccccc1Cl do in these assays?
TDP1 cell CPT: inconclusive; DT40 TDP1 no CPT: 23µM*

What do the screens show for `O=C(NCC(c1ccco1)N1CCc2ccccc2C1)C(=O)Nc1ccccc1F` (configuration not stated)?
HT1080-NT tox: 6%; TDP1 cell CPT: -55%; IL1B secr inh: -5; DT40 TDP1 no CPT: -82%; HT1080 IDH1KD tx: -4%

Results for O=C1CCC/C=C\C[C@@H](CC(=O)N(CCO)Cc2ccccc2)C(=O)N[C@H](Cc2c[nH]c3ccccc23)CO1 ?
HT1080-NT tox: 0%; TDP1 cell CPT: inconclusive; IL1B secr inh: -18; DT40 TDP1 no CPT: 16µM*; HT1080 IDH1KD tx: 1%

Results for Cc1cc(N/N=C/c2cccc(F)c2)nc(NCc2ccccc2)n1 ?
HT1080-NT tox: 21µM*; TDP1 cell CPT: inconclusive; IL1B secr inh: -72*; DT40 TDP1 no CPT: 13µM*; HT1080 IDH1KD tx: 16µM*

What do the screens show for `COCCN(C(=O)Nc1ccc(OC)cc1)c1nc2ccccc2s1`?
HT1080-NT tox: 0%; TDP1 cell CPT: 7%; IL1B secr inh: -14; DT40 TDP1 no CPT: inconclusive; HT1080 IDH1KD tx: 1%

What do the screens show for `CCOC(=O)C1(C)CCN1C(=O)c1ccco1` (configuration not stated)?
HT1080-NT tox: 28%; TDP1 cell CPT: -19%; IL1B secr inh: 11; DT40 TDP1 no CPT: -2%; HT1080 IDH1KD tx: 0%

How did CC(C)NC[C@@H](O)COc1cccc2ccccc12 do in these assays?
TDP1 cell CPT: 30µM*!; IL1B secr inh: -15; DT40 TDP1 no CPT: 21µM*!

Results for Cc1ccc(Nc2ccc([N+](=O)[O-])ccc2=O)cc1 ?
HT1080-NT tox: -2%; TDP1 cell CPT: 9%; IL1B secr inh: -6; DT40 TDP1 no CPT: 0%; HT1080 IDH1KD tx: -1%

What do the screens show for `O=C(Cn1c2c(sc1=O)C1c3ccccc3OCC1CS2)Nc1ccc(Cl)c(Cl)c1` (configuration not stated)?
HT1080-NT tox: -18%; TDP1 cell CPT: 9.2µM*; IL1B secr inh: inconclusive; DT40 TDP1 no CPT: 16µM*; HT1080 IDH1KD tx: -15%

What do the screens show for `O=C(C1CCN(S(=O)(=O)N2CCC3(CC2)OCCO3)CC1)N1CCc2ccccc2C1`?
HT1080-NT tox: 3%; TDP1 cell CPT: inconclusive; IL1B secr inh: 29; DT40 TDP1 no CPT: 16µM*; HT1080 IDH1KD tx: -3%

What do the screens show for `CC1(C(=O)Nc2ccccc2)CCN1C(=O)Cc1ccc(-c2ccccc2)cc1` (configuration not stated)?
HT1080-NT tox: inconclusive; TDP1 cell CPT: 23µM*; IL1B secr inh: -7; DT40 TDP1 no CPT: 18µM*; HT1080 IDH1KD tx: inconclusive

What do the screens show for `CN(C)c1ccc(/C=C/c2cnnc3ccccc23)cc1`?
TDP1 cell CPT: 7.1µM*; DT40 TDP1 no CPT: 6.3µM*

What do the screens show for `COc1ccc(C(=O)NC(c2ccc(Cl)cc2)c2cc(Cl)c3cccnc3c2O)cc1` (configuration not stated)?
TDP1 cell CPT: 3.7µM*; DT40 TDP1 no CPT: 4.1µM*

Results for COCCN(C(=O)c1ccco1)c1nnc(-c2ccc(OC)c(OC)c2)s1 ?
HT1080-NT tox: 14%; TDP1 cell CPT: -28%; IL1B secr inh: -59*; DT40 TDP1 no CPT: inconclusive; HT1080 IDH1KD tx: 17%

Results for Cc1ccccc1N1CCN(C(=O)C2CCCCC2)CC1 ?
HT1080-NT tox: -4%; TDP1 cell CPT: 1%; IL1B secr inh: -12; DT40 TDP1 no CPT: inconclusive; HT1080 IDH1KD tx: -3%

Results for COCCNC(=O)C1(C)CCCN(C(=O)c2cc(C)oc2C)C1 (configuration not stated) ?
HT1080-NT tox: 7%; TDP1 cell CPT: 3%; IL1B secr inh: 3; DT40 TDP1 no CPT: 7%; HT1080 IDH1KD tx: 24%

Results for Cc1oc(-c2ccc(F)cc2)nc1CN1CCCC(C(=O)N2CCOCC2)C1 (configuration not stated) ?
HT1080-NT tox: 9%; TDP1 cell CPT: -27%; IL1B secr inh: -6; DT40 TDP1 no CPT: -2%; HT1080 IDH1KD tx: 0%

Results for CCOC(=O)c1cc2c(=O)n3ccccc3nc2n(Cc2ccco2)c1=NC(=O)c1cccnc1 ?
HT1080-NT tox: 2%; TDP1 cell CPT: inconclusive; IL1B secr inh: 1; DT40 TDP1 no CPT: inconclusive; HT1080 IDH1KD tx: -3%

What do the screens show for `O=C(Nc1ccc2c(c1)OCCO2)C(C1CC1)N1CCN(c2ccc(C(F)(F)F)cn2)CC1` (configuration not stated)?
HT1080-NT tox: -27%; TDP1 cell CPT: inconclusive; IL1B secr inh: -9; DT40 TDP1 no CPT: inconclusive; HT1080 IDH1KD tx: -29%

Results for COc1cccc(C(NC(C)=O)c2nc(-c3cccc(F)c3)cs2)c1 (configuration not stated) ?
HT1080-NT tox: -4%; TDP1 cell CPT: -25%; IL1B secr inh: -18; DT40 TDP1 no CPT: -3%; HT1080 IDH1KD tx: 9%

Results for O=c1/c(=C/c2ccccn2)sc2n1CN(c1ccccc1)CN=2 ?
HT1080-NT tox: -4%; TDP1 cell CPT: -17%; IL1B secr inh: -17; DT40 TDP1 no CPT: inconclusive; HT1080 IDH1KD tx: 16%

Results for CC(C)Cn1c(/C=N/Nc2nc3ccccc3[nH]2)nc2ccccc21 ?
HT1080-NT tox: inconclusive; TDP1 cell CPT: 3.7µM*; IL1B secr inh: 62; DT40 TDP1 no CPT: 3.3µM*; HT1080 IDH1KD tx: inconclusive

What do the screens show for `Cc1cccc(/C=N/n2c(C)nc3ccccc3c2=O)c1`?
HT1080-NT tox: 16%; TDP1 cell CPT: -7%; IL1B secr inh: -7; DT40 TDP1 no CPT: inconclusive; HT1080 IDH1KD tx: 0%
